Results from PubChem BioAssay (NCI).
The panel holds about 83,000 compounds, 20% with a hit somewhere; the sample as a whole holds those more often.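 In brief: 96-well plates, 48 h treatment, single concentration, percent growth endpoint.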 A number with no mark means an inactive call. Active and inactive are the calls of the source. How the source made its calls: active means growth percent below 10; inactive means the rest.

Tests used:
Test in all cases: NCI-60 one-dose screen, 48 h (100 = growth as untreated, 0 = no growth, -100 = all killed)
Details in all cases: 10 µM unless noted
[1] = test system: SR leukemia
[2] = test system: RPMI-8226 leukemia
[3] = test system: OVCAR-8 ovarian
[4] = test system: OVCAR-5 ovarian
[5] = test system: OVCAR-4 ovarian
[6] = test system: SK-OV-3 ovarian
[7] = test system: IGROV1 ovarian
[8] = test system: HS 578T breast
[9] = test system: NCI/ADR-RES ovarian
[10] = test system: T-47D breast
[11] = test system: BT-549 breast
[12] = test system: MDA-MB-435 melanoma
[13] = test system: SW-620 colon
[14] = test system: MCF7 breast
[15] = test system: HCT-116 colon
[16] = test system: HCC-2998 colon
[17] = test system: KM12 colon
[18] = test system: OVCAR-3 ovarian

Row | SMILES | growth [1] | growth [2] | growth [3] | growth [4] | growth [5] | growth [6] | growth [7] | growth [8] | growth [9] | growth [10] | growth [11] | growth [12] | growth [13] | growth [14] | growth [15] | growth [16] | growth [17] | growth [18]
1 | CCN(CC)c1cc(/C=C/c2ccc(OC)c(OC)c2)nc2cc(F)c(F)cc12 | 10.7% | 99.1% | 36% | 88.7% | 87.2% | -39.5% (active) | 19.2% | 2.13% (active) | 41.2% | 40.2% | 24.5% | 100% | 104% | 65.3% | 24.3% | 116% | 103% | 
2 | CCn1cc(C(=O)O)c(=O)c2cc(F)c(N3CCN(S(=O)(=O)c4c(C)cc(C)cc4C)CC3)cc21 | 64.7% | 64.1% | 81.5% | 88.6% | 91.4% | 101% | 79.4% |  | 84.8% | 74.1% | 73.7% | 89.1% | 95.1% | 93.7% | 79.2% | 82.5% | 87.2% | 89.2%
3 | COc1ccc(-n2cnc3c(sc4ncc(Cl)cc43)c2=O)cc1 | 71.2% | 48.2% | 87.9% | 98.6% | 101% | 84.8% | 65.7% |  |  | 86.1% | 94.9% | 77.4% | 98.3% | 101% | 54.5% | 116% | 55.1% | 53.8%
4 | COc1ccc(OC)c(C(=O)c2oc3ccc(Br)cc3c2N)c1 | 10.2% | -16.5% (active) | 16.6% | 45.5% | 49.4% | -6.27% (active) | 41.2% |  | 15.1% | 37.9% | 27.8% | -64.7% (active) | 16.2% | 15.5% | 16.8% | 36.9% | 30.6% | 3.65% (active)
5 | COc1ccc(S(=O)(=O)N2CCN(c3cc4c(cc3F)c(=O)c(C(=O)O)cn4C3CC3)CC2)c(OC)c1 | 81.6% | 86.7% | 92.4% | 110% | 101% | 98.6% | 101% |  | 102% |  | 95% | 97.7% | 105% | 98.4% | 102% | 118% | 91.1% | 95.8%
6 | C=CCOc1cccc(/C=C/C(=O)c2sc(Nc3cccnc3)nc2C)c1 | 42.4% | 23.1% | 52.6% | 108% | 69.5% | 88.5% | 62.9% | 99.9% | 50.2% | 61.3% | 44% | 22.5% | 15.5% | 19.1% | 20.3% | 86.5% | 24% | 
7 | CCCCCCc1nc2c(c(C)nn2-c2ccccc2)c2c1CCCCC2 | 97.7% | 105% | 107% | 114% | 115% | 95% | 109% |  | 110% | 92.2% | 113% | 116% | 101% | 107% |  | 106% | 108% | 107%
8 | Cc1cc(Nc2nc(-c3ccc(F)cc3)nc3ccccc23)n[nH]1 | 20.4% | 94.8% | 95% | 70.3% | 41% | 21% | 11.3% |  | 71% | 29.3% | 72.9% | 31.2% | 48.8% | 23.8% | 28.5% | 67.3% | 14.8% | 61.5%
9 | CCCCCC(=O)OCc1ccccc1 | 85.4% | 102% | 102% | 105% | 110% | 93.7% | 96.7% |  | 100% | 95.2% | 84.5% | 96.3% | 98.1% | 97.4% | 93.8% | 96.9% | 98.1% | 102%
10 | NS(=O)(=O)c1ccc(CN2C(=O)c3cccc4cccc(c34)C2=O)cc1 | 104% | 87.2% | 91.9% | 89.6% | 119% | 101% | 105% |  | 98% |  | 96.2% | 114% | 104% | 93.9% | 92.7% | 107% | 99.1% | 98.5%
11 | Cc1ccc2nc(-c3c(N)n[nH]c3CCCO)[nH]c(=O)c2c1 | 77.2% | 91.6% | 105% | 110% | 106% | 108% | 7.26% (active) |  | 102% | 111% | 104% | 110% | 101% | 94.5% | 109% | 111% | 111% | 115%
12 | COc1ccc(C(=O)/C=C/c2ccc(/C=C/c3cc(OC)c(OC)c(OC)c3)cc2)cc1 | 9.61% (active) | -0.626% (active) | 28.4% | 117% | 65.7% | 102% | 6.66% (active) |  | 50% | 43.4% | 41.6% | 41% | 39.3% | 30.6% | 17.5% | 94.1% | 29.2% | 41.4%
13 | O=C1Nc2ccc(Br)cc2C1=N/C=c1\[nH]c(=O)/c(=C/c2ccc(Cl)cc2)s1 | 81.6% | 98.2% | 93.6% | 106% | 108% | 91.4% | 105% | 100% | 104% | 80% | 99.8% | 104% | 104% | 86.6% | 87.9% | 118% | 107% | 
14 | CCCCCCCCCCCCCCCCC(Br)C(=O)O (centres undefined) | 105% | 84.6% | 103% | 99.3% | 97.8% | 118% | 125% |  | 110% | 86.7% | 122% | 98.4% | 116% | 92.9% | 105% | 102% | 111% | 100%
15 | FC(F)(F)c1cccc(-n2nnc3cnc(Nc4ccc(N5CCCCC5)cc4)nc32)c1 | 29.2% | 90.9% | 37.5% | 74.3% | -9.56% (active) | 80.2% | 88.8% |  | 76.9% |  |  | 37.5% | 35.7% | 71.2% | 4.87% (active) | 88.3% | 65.8% | 82.4%
16 | CCCCCCCCCCCCNC(=S)N/N=C/c1ccc(Cl)c(Cl)c1 | 93.8% | 102% | 100% | 93.9% | 99.3% | 114% | 119% |  |  | 94.9% | 120% | 98.8% | 110% | 102% | 102% | 106% | 102% | 111%
17 | O=C(O)c1cn(C2CC2)c2cc(N3CCN(S(=O)(=O)c4ccc(Cl)c(Cl)c4)CC3)c(F)cc2c1=O | -25.1% (active) | 4.86% (active) | 5.48% (active) | 12.5% | 20.8% | 26.8% | 29.3% |  | 53.5% | 16.3% | -4.65% (active) | 13% | 20.7% | 13.5% | 3.95% (active) | 24.8% | 14.6% | 9.87% (active)
18 | O=S(=O)(c1ccccc1)n1ccc(-c2ccc3c(c2)CCO3)n1 | 73.3% | 62.4% | 84% | 103% | 70.1% | 104% | 75.7% | 102% | 76% | 68.8% | 96% | 104% | 93.6% | 83.2% | 89.1% | 90.8% | 91.9% | 
